Screening data deposited in PubChem BioAssay by National Center for Advancing Translational Sciences (NCATS).
A selection: hits, their analogues and other compounds. The true share with any hit is near 21%.
Cycloheximide cs: counter-screen hit for Shiga toxin inhibitors, cycloheximide. cell reporter, cycloheximide protein synthesis inhibition counterscreen. max response, %. 300,000 compounds, 12% hits. AID 2314; in the data active = max response mostly above about 13%, no sharp cut-off; inactive = mostly below about 14%; note: read at 38.3 µM for the half of the compounds with a filed dose; 0% is about no effect
NS1 inh: inhibitors of influenza NS1 protein function | AID 2326 | 270,000 compounds, 0.4% hits | Potency, µM (titrated, usually from 46.1 µM), without a hit: top-dose activity, positive = more growth; calls by dose curve; note: potency is the fitted concentration of half-maximal effect; actives are rising curves; nearly all actives have a fitted effect of over 50% in size
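OD600 was taken as the measure of yeast growth restored by compound in an NS1-expressing S. cerevisiae strain. Cells had been washed out of glucose medium and diluted 1:100 into galactose -URA medium, pH 6.0.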
Shiga inhibitor: Shiga toxin inhibition. Vero cells, Shiga toxin protein synthesis inhibition reporter. 290,000 compounds, 9.2% hits. AID 2315. inhibition, % at 38.7 µM; in the data active = inhibition mostly above about 28%, no sharp cut-off; inactive = mostly below about 43%; note: 0% is about no effect
Pf growth 48h: P. falciparum growth inhibition at 48 hours (one generation); P. falciparum luciferase growth in erythrocytes, 48 h; Potency, µM (doses to about 28.7 µM), inactives show top-dose activity change, negative = inhibition, hits mostly inhibitors; 310,000 compounds, 5.9% hits; AID 504832; note: potency is the fitted concentration of half-maximal effect; % is set by controls: 0 for no effect and ±100 for the full control effect
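Here the parasites carry a stable luciferase gene and grow inside erythrocytes in Albumax-based RPMI medium with compound for one erythrocytic cycle. Activity is scored as loss of luminescent signal.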
SARS PLP yeast: SARS-CoV PLP inhibition in yeast; S. cerevisiae expressing SARS-CoV PLpro, growth rescue; Potency, µM (doses to about 32.9 µM), for the others: top-dose activity, positive = growth rescue, most hits filed as activators; 330,000 compounds, 0.19% hits; AID 485353; calls by dose curve; note: potency is the fitted concentration of half-maximal effect; 0% is about no effect; nearly all actives have a fitted effect of over 55% in size
Pf growth 96h: inhibits malaria parasite growth, 96 h; 320,000 compounds, 6.9% hits; Potency, µM (series often up to 28.7 µM), without a hit: at the highest dose activity change, negative = inhibition, usual class: inhibitors; P. falciparum luciferase reporter growth, 96 h; note: potency is the fitted concentration of half-maximal effect; % is set by controls: 0 for no effect and ±100 for the full control effect
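Plates of compound plus infected erythrocytes (2% hematocrit, 0.05% parasitemia final) incubate 96 hours, 37 C, 5% CO2. Detection reagent added; reduced luminescence from the parasites' luciferase reporter flags inhibition.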
* hit, by the source's call; ? = inconclusive; · = no result shown; + = active, no number; [ ] = dose if it differs, or a comment. Unless noted, calls come from the whole dose curve; as a rule, active = well fitted inhibition curve with a large enough effect; inconclusive = small, poorly fitted or top-dose-only effect, or another doubt; inactive = no such curve, though single readings can be large or run the other way.

SMILES | Cycloheximide cs | NS1 inh | Shiga inhibitor | Pf growth 48h | SARS PLP yeast | Pf growth 96h
Cc1cccc(NC(=O)CNCC(=O)Nc2cccc(C)c2C)c1C | -1 | 4% | -7 | 7% | 1% | 28%
CCOc1nc(-c2ccccc2Cl)ccc1C#N | 9 | -3% | -7 | -5% | -1% | -16%
NC(=O)C1CCN(C(=O)CCSCc2ccccc2)CC1 | 24* | -1% | 7 | ? | ? | ?
N/C(=N\OC(=O)c1ccc(Cl)c(Cl)c1)c1cccnc1 | 26* | -69% | 41 | · | -5% | 13%
O=C(Nc1cccc(Cl)c1)N(Cc1nc2ccccc2c(=O)[nH]1)Cc1cccs1 | 8 | -1% | -4 | 7.4µM* | 19% | ?
Cc1ccsc1C1NC(=O)c2c(sc3c2CCCC3)N1 (stereo not drawn) | 28* | -7% | + | 250% | -19% | 231%
Cc1nc2ccc(S(=O)(=O)NC(C(=O)NC3CCCC3)C(C)C)cc2s1 (stereo not drawn) | -3 | ? | -6 | · | -2% | ?
O=C(Oc1cccc2cccnc12)c1ccc2c(c1)OCCO2 | 70* | -137% | 84* | -18% | -18% | -26%
Cc1ccc(/C(N)=N/OC(=O)c2cccs2)cc1 | 39* | -62% | 37* | 215% | -84% | 88%
CC(O)C(NC=C1C(=O)OC(C)(C)OC1=O)C(=O)O (stereo not drawn) | 2 | · | -3 | 21% | 0% | -3%
COCCn1c(-c2cccs2)nc2c(c(=O)c3ccccc3n2C)c1=O | 1 | 1% | 6 | ? | -5% | ?
C=CCN1C(=O)/C(=C2/Sc3ccc(OC)cc3N2C)SC1=Nc1ccccc1 | 10 | 5% | -1 | 19% | 0% | -55%[1.15 µM]
CCOC(=O)N1CCN(C(=O)C(=O)c2cn(CC(=O)N3CCCCCC3)c3ccccc23)CC1 | -3 | 12% | -8 | 12µM* | -2% | 12µM*
O=C(NNc1c(F)c(F)cc(F)c1F)c1cc2ccccc2oc1=O | 50* | · | 112* | 9% | -4% | 15%
COc1cccc(S(=O)(=O)NC2CCN(C#N)C2)c1 (stereo not drawn) | · | · | · | 40% | -4% | 44%
c1ccc2nc(-c3ccncc3)ccc2c1 | 34* | -11% | 84* | 74% | -7% | 67%
O=C(CN1CCN(S(=O)(=O)c2ccc(F)cc2)CC1)Nc1cc(C(F)(F)F)ccc1Cl | -2 | -32% | 38 | ? | -1% | ?
CN(C)c1ccc(NC(=O)c2ccc3c(c2)nnn3C)cc1 | 18* | -1% | 46* | 36% | 0% | 15%
CC1CN/C(=C\C(=O)c2ccccc2)C(=O)N1 (stereo not drawn) | 44* | -4% | 79 | 0% | -2% | -24%
O=c1oc2ccccc2cc1-c1ccc(O)cc1 | 118* | · | 69* | 68% | -40% | ?
COCCNC(=O)C(=O)NCC1OCCN1S(=O)(=O)c1ccc(F)cc1 (stereo not drawn) | 12 | -4% | 20 | 23% | -2% | 8%
CC(C)OCCCN(C)C1CCN(S(=O)(=O)c2csc(C(N)=O)c2)CC1 | -1 | -3% | 4 | 12% | -6% | ?
Cc1ccc(OC(=O)CCC(=O)N2CCc3ccccc32)cc1 | -6 | -9% | -18 | 12% | -1% | 12%
c1ccc(Cn2nnc3c(N4CCCCCC4)ncnc32)cc1 | 0 | -130% | 11 | ? | -14% | ?
Cc1ccc(C(=O)Nc2ccc(S(=O)(=O)N3CCc4ccccc4C3)cc2)o1 | -3 | -18% | -6 | 13µM* | 1% | ·
SMILES | Cycloheximide cs | NS1 inh | Shiga inhibitor | Pf growth 48h | SARS PLP yeast | Pf growth 96h
CCOc1cc(/C=C2\SC(=Nc3ccc(F)cc3)N(c3ccc(F)cc3)C2=O)ccc1OCC(=O)O | -1 | ? | -7 | ? | 0% | ?
Cc1ccc(C(=O)NNC(=O)c2ccc(Br)s2)cc1S(=O)(=O)N1CCOCC1 | · | · | · | -21% | 0% | -22%
CCOCCn1c(C)c(C(=O)OCC)c2cc(O)c3ccccc3c21 | · | · | · | 2.3µM* | 5% | 3.7µM*
O=C(OCC(=O)c1c[nH]c2ccccc12)c1ccc([N+](=O)[O-])s1 | 24* | -56% | 19 | ? | -6% | ?
COC(=O)C1=C(C)NC(C)=C(C(=O)OCC2CCCO2)C1c1cccc(Br)c1 (stereo not drawn) | 3 | -62% | -31 | 9.3µM* | 0% | ?
CCOc1ccc(S(=O)(=O)NC(C)C(=O)NCc2cccnc2)cc1 (stereo not drawn) | -2 | 6% | -5 | 12% | -1% | 5%
Cc1ccc(NC(=O)C(C)N=C2NS(=O)(=O)c3ccccc32)cc1F (stereo not drawn) | 29* | 6% | 63* | -2% | -1% | 39%
O=C(COc1ccccc1F)Nc1ccc(N2CCOCC2)cc1N1CCOCC1 | · | · | · | ? | 6% | -28%
CN(C)c1ccc(NC(=O)c2cccc(N3C(=O)CCC3=O)c2)cc1 | 21* | -1% | 37 | 44% | 5% | 73%
COc1ccc(-c2cn[nH]c2C)cc1 | 1 | -1% | -3 | 62% | 0% | 49%
COc1cccc(NC(=O)c2ccc(-n3cccn3)nc2)c1 | 40* | -17% | 26* | 79% | -8% | ?
O=C(NCCN1C(=O)S/C(=C\c2ccc(Cl)c([N+](=O)[O-])c2)C1=O)C1=COCCO1 | · | · | · | -8% | -8% | ?
Cc1ccccc1Nc1nnc(SCC(=O)NCc2ccco2)s1 | 1 | 10% | -9 | -10% | -8% | 0%
COC(=O)C1=C(C)N(Cc2ccccc2)C(=NCC2CC2)N[C@H]1c1ccc(Br)cc1 | -5 | 6% | -3 | ? | 7% | ?
CCOC(=O)c1c(C)nn(-c2ccc(NC(=O)c3cccs3)cc2)c1C | 17 | -17% | 35 | 15µM* | 1% | 3.3µM*
Cc1ccn2c(c1)nc(=S)n2C(=O)c1ccco1 | 39* | 19% | 74* | 149% | 3% | 23%
O=[N+]([O-])c1ccc(N2CCN(S(=O)(=O)c3ccccc3)CC2)cc1NCc1ccco1 | 4 | 9% | 10 | -20% | 22% | 13µM*
O=C(N/N=C/C=C/c1ccco1)c1cnccn1 | 13 | 5% | 31 | ? | -2% | ?
Nc1c(C(=O)c2ccccc2)sc2nsc(SCCN3CCOCC3)c12 | 23* | -30% | 29* | -5% | -1% | -16%
COc1ccc(Nc2oc(-c3ccccc3)nc2C#N)cc1 | 14* | 1% | 70* | 30% | 14% | ?
CN(Cc1ccccc1)c1ncnc2sccc12 | -1 | -24% | 5 | 11% | 1% | -1%
c1ccc2sc(NC3=NCN(C4CCCCCC4)CN3)nc2c1 | -2 | -17% | -7 | ? | 8% | ?
Cc1ccc(OCC(O)CN2CCc3ccccc3C2)c(C)c1 (stereo not drawn) | -14 | -2% | -11 | 12% | 1% | -15%
